According to PubChem BioAssay AID720549 (National Center for Advancing Translational Sciences (NCATS), 2013):
Records with an inconclusive call do not appear. A number with no mark means an inactive call. Active and inactive are the calls of the source. Calls follow the shape of the dose curve; as a rule, active = well fitted inhibition curve with a large enough effect; inconclusive = small, poorly fitted or top-dose-only effect; inactive = flat fitted curve, though single readings scatter.

Target: RecQ-like DNA helicase BLM (Homo sapiens) (UniProt P54132)
Sequence (P54132 whole entry, looked up): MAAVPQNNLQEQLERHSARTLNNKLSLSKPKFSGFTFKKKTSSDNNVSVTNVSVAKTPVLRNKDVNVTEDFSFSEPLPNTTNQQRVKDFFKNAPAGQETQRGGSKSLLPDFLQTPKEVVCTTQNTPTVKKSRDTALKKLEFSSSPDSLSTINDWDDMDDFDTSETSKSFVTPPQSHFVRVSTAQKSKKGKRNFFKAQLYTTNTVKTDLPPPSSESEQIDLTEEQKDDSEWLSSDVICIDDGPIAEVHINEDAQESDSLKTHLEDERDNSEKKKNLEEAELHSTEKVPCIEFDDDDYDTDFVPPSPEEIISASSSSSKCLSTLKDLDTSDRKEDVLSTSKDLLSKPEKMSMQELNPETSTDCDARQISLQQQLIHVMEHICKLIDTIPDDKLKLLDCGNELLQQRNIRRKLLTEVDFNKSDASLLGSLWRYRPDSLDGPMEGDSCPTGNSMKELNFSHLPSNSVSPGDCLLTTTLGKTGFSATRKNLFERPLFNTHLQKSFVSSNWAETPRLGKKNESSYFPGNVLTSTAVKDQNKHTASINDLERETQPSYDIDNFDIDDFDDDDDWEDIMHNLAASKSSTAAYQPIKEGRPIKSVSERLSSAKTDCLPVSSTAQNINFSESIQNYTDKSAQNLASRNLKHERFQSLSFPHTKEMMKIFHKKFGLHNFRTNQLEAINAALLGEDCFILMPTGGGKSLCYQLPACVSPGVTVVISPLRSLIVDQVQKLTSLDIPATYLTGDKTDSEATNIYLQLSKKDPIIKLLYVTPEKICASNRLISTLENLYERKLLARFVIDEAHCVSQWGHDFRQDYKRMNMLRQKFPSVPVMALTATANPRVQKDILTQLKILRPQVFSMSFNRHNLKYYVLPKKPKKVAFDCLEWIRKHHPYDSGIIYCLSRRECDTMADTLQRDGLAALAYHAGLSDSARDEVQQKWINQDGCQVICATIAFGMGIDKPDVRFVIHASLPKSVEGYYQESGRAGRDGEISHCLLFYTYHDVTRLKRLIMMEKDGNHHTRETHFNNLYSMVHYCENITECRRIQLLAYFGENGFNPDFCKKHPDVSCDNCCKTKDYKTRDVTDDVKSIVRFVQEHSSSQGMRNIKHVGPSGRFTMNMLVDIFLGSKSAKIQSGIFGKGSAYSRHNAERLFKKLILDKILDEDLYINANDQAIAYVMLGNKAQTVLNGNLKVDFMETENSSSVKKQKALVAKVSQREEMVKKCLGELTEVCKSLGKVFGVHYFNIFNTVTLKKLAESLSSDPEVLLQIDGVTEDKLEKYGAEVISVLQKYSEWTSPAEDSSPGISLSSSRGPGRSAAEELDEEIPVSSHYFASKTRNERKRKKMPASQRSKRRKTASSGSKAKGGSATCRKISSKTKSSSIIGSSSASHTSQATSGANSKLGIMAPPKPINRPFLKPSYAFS
Experiment: qHTS for Inhibitors of Bloom's syndrome helicase (BLM): Helicase ATPase Orthogonal Confirmatory Assay for SAR
Conditions: purified BLM helicase ATPase activity assay; series mostly up to 57.1 µM; activity change, negative = inhibition: at the top concentration
Source text: Human RecQ DNA helicases participate in maintenance of genome stability and DNA repair. While other types of helicases have been explored as targets for drug development, members of the RecQ family have remained less well characterized. Mutations of the Bloom helicase gene have been associated with the rare human genetic disease called Bloom syndrome. […] Moreover, identified inhibitors can be used in cells and animal models to examine the consequences of inhibition on the survival of cancer cells where it has been shown that BLM plays an important role.
A fluorescence-based, biochemical assay in 1536 well format was developed to evaluate inhibition of BLM DNA unwinding activity. This assay was used to screen the MLPCN library. The resulting compounds were subjected to orthogonal and secondary biochemical assays to triage the initial hits, to classify compounds based on mode of action and to derive structure activity relationships (SARs) of candidate effectors. The data herein is the result of the Helicase ATPase orthogonal confirmatory assay. This luminescence assay employs a purified BLM enzyme and a single stranded BLM oligo substrate ([…]). For this assay increase in luminescence signal is greater than or equal to 700 RLU. Inhibition is the desired outcome for this assay.
NIH Chemical Genomics Center [NCGC]
NIH Molecular Libraries Probe Centers Network [MLPCN]
Assay Submitter (PI): Opher Gileadi, Structural Genomics Consortium, University of Oxford, UK
Three microliter of reaction buffer (25mM Tris-HCl pH 8.0, 50mM NaCl, 2mM MgCl2, 1mM DTT, and 0.01% Tween- 20, and 2nM BLM enzyme) was dispensed into a 1536-well assay plates (Greiner, solid white medium-binding) via Aurora Discovery BioRAPTR Flying Reagent Dispenser (FRD). Compounds (23nl each in columns 5-48) and control (23nl each in column 2 as dose-response) were transferred via a Kalypsys pintool equipped with a 1536-pin array. The plates were incubated for 15 min at room temperature followed by addition of 1 ul of substrates (200nM single-stranded oligonucleotide and 100uM ATP, final concentrations) to start the reaction. After 15 min., the reaction was terminated by the addition of 2.5ul of ADP-Glo Reagent I (Promega) to each well and incubation at room temperature for 30 min. Next, 5ul of ADP-Glo Reagent II (Promega) was added to each well. After 30 min at room temperature, the luminescence signal was detected using the ViewLux CCD imager. The data was normalized against no-inhibitor and no-enzyme controls and the resulting percent inhibition data were fitted to a sigmoidal dose response using a four-parameter Hill equation.

Compound | activity change, negative = inhibition [%] | Potency
CC(C)(C)c1cccc(NC(=O)Nc2nnc(-c3ccncc3)s2)c1 | -0.236 | 
S=C(Nc1ccc(Cl)c(Cl)c1)Nc1nnc(-c2ccncc2)s1 |  | 2.64 µM (active)
O=C(Cc1nnc(-c2ccncc2)s1)Nc1ccc(F)c(C(F)(F)F)c1 | -15.3 | 
O=C(Nc1ccc(Cl)c(Cl)c1)Nc1nnc(Br)s1 | -6.98 | 
CN(C(=O)Nc1ccc2ccccc2c1)c1nnc(-c2ccncc2)s1 | -14.4 | 
Cc1cc(NC(=O)Nc2nnc(C3CCCCC3)s2)ccc1Cl | -5.55 | 
O=c1c(Nc2ccc(Cl)c(Cl)c2)c(Nc2nnc(-c3ccncc3)s2)c1=O |  | 6.46 µM (active)
CC(C)(C)c1ccc(-c2nnc(NC(=O)Nc3ccc4ccccc4c3)s2)cc1 | -5.07 | 
O=C(Nc1ccc(F)c(C(F)(F)F)c1)Nc1nnc(-c2ccncc2)o1 | -14.1 | 
O=C(Nc1ccc(Cl)c(Cl)c1)Nc1nnc(-c2ccncc2)s1 |  | 6.46 µM (active)
O=C(Nc1ccc(F)c(C(F)(F)F)c1)Nc1cccc(-c2ccncc2)n1 | -25.8 | 
N#Cc1cc(NC(=O)Nc2nnc(-c3ccncc3)s2)ccc1F |  | 1.02 µM (active)
O=C(Nc1cc(C(F)(F)F)cc(C(F)(F)F)c1)Nc1nnc(-c2ccncc2)s1 | -0.324 | 
O=C(Nc1ccc(Cl)c([N+](=O)[O-])c1)Nc1nnc(-c2ccncc2)s1 |  | 1.82 µM (active)
O=C(Nc1ccc(Cl)c(Cl)c1)Nc1nnc(NC2CCNCC2)s1 | 27.6 | 
O=C(Nc1nnc(-c2ccncc2)s1)Nc1cccc2ccccc12 |  | 5.61 µM (active)
Cc1cc(NC(=O)Nc2nnc(C3CCCCC3)s2)ccc1F | -1.09 | 
O=C(NCc1ccccc1)Nc1nnc(-c2ccncc2)s1 | 15.1 | 
O=C(Nc1ccc(Cl)c(Cl)c1)Nc1cccc(-c2ccncc2)n1 | -17.9 | 
O=C(Nc1ccc(Cl)c([N+](=O)[O-])c1)Nc1nnc(C2CCCCC2)s1 | -4.88 | 

Compound | activity change, negative = inhibition [%] | Potency
CCCCCCNC(=O)Nc1nnc(-c2ccncc2)s1 | 11.1 | 
N#Cc1cc(NC(=O)Nc2nnc(-c3ccncc3)s2)ccc1-c1ccc[nH]1 |  | 7.25 µM (active)
O=C(Nc1ccc(Cl)c(C(F)(F)F)c1)Nc1nnc(-c2ccncc2)s1 | 2.12 | 
O=C(Nc1ccc2ccccc2c1)Nc1nnc(-c2ccc(F)cc2)s1 | -3.34 | 
O=C(Nc1ccc2ccccc2c1)Nc1nnc(Br)s1 | 6.02 | 
CC(=O)c1cccc(NC(=O)Nc2nnc(-c3ccncc3)s2)c1 | -4.72 | 
Cc1ccc(-c2nnc(NC(=O)Nc3ccc4ccccc4c3)s2)cc1 | -2.31 | 
Cc1cc(NC(=O)Nc2nnc(-c3cccnc3)s2)ccc1F | -13.4 | 
O=C(Nc1ccc(Cl)c(Cl)c1)Nc1ccnc(-c2ccncc2)n1 | -13.1 | 
O=C(Nc1nnc(-c2ccncc2)s1)Nc1cc(C(F)(F)F)ccc1F | 8.53 | 
O=C(Nc1ccc2ccccc2c1)Nc1nnc(-c2ccc(Cl)cc2Cl)s1 | -10.8 | 
Nc1cc(NC(=O)Nc2nnc(-c3ccncc3)s2)ccc1Cl |  | 20.4 µM (active)
O=C(Nc1ccc(Cl)c(Cl)c1)Nc1nnc(-c2ccc(F)cc2)s1 | -2.99 | 
CN1CCN(c2nnc(NC(=O)Nc3ccc(Cl)c(Cl)c3)s2)CC1 | 1.74 | 
O=C(Nc1ccc(-n2cncn2)c(C(F)(F)F)c1)Nc1nnc(-c2ccncc2)s1 |  | 20.4 µM (active)
O=C(Nc1ccc(Cl)c(Cl)c1)N1CCN(c2ccncc2)CC1 | 5.13 | 
O=C(Nc1ccc(Cl)c(Cl)c1)Nc1ccc(-c2ccncc2)s1 | -6.64 | 
O=C(Nc1cc(F)cc(F)c1)Nc1nnc(-c2ccncc2)s1 | -9.82 | 
O=c1c(Nc2ccc(Br)c(Br)c2)c(Nc2nnc(-c3ccncc3)s2)c1=O |  | 20.4 µM (active)
O=C(Nc1ccc(Br)cc1)Nc1nnc(-c2ccncc2)s1 |  | 8.13 µM (active)
